The list is not random: actives were taken first. Their share in the collection is about 7.4%.
NPC1 prom act: activates the NPC1 promoter | Huh7 NPC1 promoter luciferase reporter, 24 h | Potency, µM (doses to about 9.22 µM), hits mostly activators | 320,000 compounds, 2.4% hits | AID 485313; note: nearly all actives have a fitted effect of over 60% in size
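Huh7 cells stably carrying NPC1 promoter–luciferase, plated in Opti-MEM with 10% FBS for 2 h, were exposed to compound in DMSO for 24 h at 37 °C; luciferase reagent was added for 10 min and luminescence read.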
p53 reactivator: restores transcriptional activity of mutant p53; H1299 p53-A138V BP100-luciferase reporter, luminescence, 24 h; Potency, µM (titrated, usually from 92.2 µM), hits mostly activators; 320,000 compounds, 0.063% hits; AID 504706; note: nearly all actives have a fitted effect of over 45% in size
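H1299 (p53-null), stable ts p53-A138V + BP100-Luc; 1000 cells/well, Opti-MEM/10% FBS; cpd 4 pt, 1:5; 24 h, 37 deg C, 5% CO2; detection reagent 10 min RT; luminescence.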
ELG1 genotox: genotoxicity induction in ELG1-luciferase HEK293T cells. 330,000 compounds, 1.3% hits. HEK293T ELG1-luciferase reporter, luminescence, 16 h. AID 504466. Potency, µM (top dose mostly 46 µM), most hits filed as activators; note: nearly all actives have a fitted effect of over 60% in size
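HEK293T cells expressing luciferase-tagged ELG1 were exposed to compound or DMSO vehicle for 16 hr at 37 °C and 5% CO2. Luciferase activity was then measured with ONE-Glo after 30 min at room temperature.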
SMN2 splice enh: SMN2 splice variant enhancement. HEK293 SMN2-luciferase splicing reporter, luminescence, 30-36 h. AID 1458. Potency, µM (highest dose often 46.1 µM), actives largely listed as activators. 210,000 compounds, 2.8% hits; note: nearly all actives have a fitted effect of over 55% in size
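HEK293 cells carry an SMN2 minigene-luciferase reporter in which exon 7 inclusion puts luciferase in frame. Cells were seeded at 2000 cells/well, attached for 10-12 hours, then exposed to compounds for 30-36 hours at 37C before ONE-Glo luminescence.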
FLuc modulator: firefly luciferase modulation, counter-screen for miR-21 project. purified FLuc, Km substrates, luminescence inhibition. P08659. 360,000 compounds, 6.9% hits. AID 588342. Potency, µM (highest dose often 57.5 µM), usual class: inhibitors; note: nearly all actives have a fitted effect of over 55% in size
Target sequence (P08659 whole entry, looked up): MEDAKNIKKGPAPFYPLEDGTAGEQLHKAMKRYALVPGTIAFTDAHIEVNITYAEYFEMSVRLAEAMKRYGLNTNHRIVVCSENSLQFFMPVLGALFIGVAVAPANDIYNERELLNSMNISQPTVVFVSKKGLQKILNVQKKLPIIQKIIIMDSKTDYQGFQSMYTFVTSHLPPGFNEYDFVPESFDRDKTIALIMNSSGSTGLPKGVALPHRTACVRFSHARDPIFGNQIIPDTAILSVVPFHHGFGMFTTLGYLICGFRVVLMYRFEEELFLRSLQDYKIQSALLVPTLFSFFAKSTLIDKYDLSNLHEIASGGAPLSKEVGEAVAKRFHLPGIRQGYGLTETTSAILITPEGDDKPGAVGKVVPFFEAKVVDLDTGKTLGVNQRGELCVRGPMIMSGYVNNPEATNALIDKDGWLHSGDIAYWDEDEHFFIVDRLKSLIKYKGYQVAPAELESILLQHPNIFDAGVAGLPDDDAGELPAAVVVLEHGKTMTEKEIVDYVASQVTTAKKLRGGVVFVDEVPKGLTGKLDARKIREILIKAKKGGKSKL
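Purified P. pyralis luciferase, 10 nM final, with Km-level 10 uM D-luciferin and 10 uM ATP in 50 mM Tris acetate pH 7.5, 10 mM Mg acetate, 0.01% Tween-20, 0.05% BSA; 6-point qHTS titration about 60 µM downward; luminescence read.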
Rab9 prom act: activators of Rab9 promoter | Huh7 Rab9 promoter-luciferase reporter, luminescence, 24 h | Potency, µM (doses to about 9.22 µM), usual class: activators | 320,000 compounds, 2.8% hits | AID 485297; note: nearly all actives have a fitted effect of over 60% in size
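Huh7 cells stably carrying Rab9 promoter–luciferase reporter, plated 1500 cells/well, compound added after 2 h and incubated 24 h at 37 °C; luciferase luminescence then read after 10 min with detection reagent.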
Numbers stand for hits; - = inactive; ? = inconclusive; . = no result given; [ ] = another dose, or the depositor's remark. Calls come from the whole dose curve; as a rule, active = well fitted curve in the direction sought with a large enough effect; inconclusive = small, poorly fitted or top-dose-only effect, or another doubt; inactive = no such curve, though single readings can be large; an effect the other way counts as inactive or inconclusive.

SMILES	NPC1 prom act	p53 reactivator	ELG1 genotox	SMN2 splice enh	FLuc modulator	Rab9 prom act
O=C1N=c2ccccc2=C1c1sc(=S)n(CC2CCCO2)c1O (stereo not given)	-	-	-	-	-	-
O=C(NCC(c1ccco1)N1CCc2ccccc21)C(=O)Nc1ccc(F)cc1F (stereo not given)	-	-	?	.	-	-
C/C(=N/OC(=O)C1CC1)c1cc(-c2ccc(Cl)cc2)no1	?	-	?	.	5.4µM	2.8µM
CCN1CCCC1CNC(=O)CCc1nnc(CCC2CCCCC2)o1 (stereo not given)	-	-	-	-	-	-
Cc1ccc(Nc2n[nH]c(C)c2[N+](=O)[O-])cc1C	1.6µM	22µM	?	11µM	3µM	1.1µM
CN1C(=O)/C(=C\c2ccco2)N=C1c1ccc(Cl)cc1Cl	-	-	-	.	16.9µM	-
C/C(=N\NC(=O)c1cccc(Br)c1)c1cccc(NC(=O)c2ccc(C)o2)c1	-	-	-	-	17µM	-
COC(=O)c1ccc(CSc2nc3c([nH]c4ccccc43)c(=O)n2-c2cccc(Cl)c2)o1	.	.	.	.	-	.
O=C(c1ccc2c(c1)CCCC2)N1CCN(c2nc3ccc(F)cc3s2)CC1	.	.	.	.	-	.
COc1ccc(C(=O)N[C@H](C(=O)Nc2nc3c(s2)CCCC3)C(C)C)cc1	-	?	-	?	15µM	-
O=C(NCc1ccccc1)Nc1cccn(Cc2c(F)cccc2Cl)c1=O	-	-	-	-	13µM	-
COc1ccc(O)c(/C=N/N2CCCCC2)c1	3.16µM	-	?	.	9.53µM	2µM
S=c1[nH]nc(C2CCCCC2)n1/N=C/c1cccc(Cl)c1Cl	-	-	-	.	-	-
COc1ccccc1NC(=O)Cn1c(SCC(=O)N(C)c2ccccc2)nc2ccccc21	.	.	.	.	-	.
Cc1ccc2nc(NC(=O)CSCC(=O)OCC(=O)c3ccccc3)sc2c1	-	-	-	-	16.9µM	-
COc1ccc(NC(=O)c2ccc(OCC3CCCO3)cc2)cc1OC (stereo not given)	-	-	-	.	15µM	-
Cc1ccsc1/C=N\Nc1cn[nH]c(=O)c1Cl	-	-	21µM	-	-	-
CC(=O)c1cccc(NC(=O)c2ccc(Br)o2)c1	-	-	-	-	?	-
Cc1cc(C(=O)COC(=O)C2=COCCO2)c(C)n1-c1ccccc1	.	-	0.259µM	.	.	.
Clc1ccc(CSc2ncn(-c3ccccc3)n2)cc1	-	-	-	-	-	-
Cc1oc(-c2ccccc2)nc1Cn1c(=O)cc(-c2ccccc2)c2c(C)nn(C)c21	.	.	.	.	-	.
Cn1cc(-c2nc3ccccc3[nH]2)c2ccccc21	?	?	-	22µM	4.3µM	?
COc1ccc(/C=N/Nc2cc(C)nc(N3CCOCC3)n2)c(OC)c1	-	-	-	.	2.4µM	-
N#Cc1ccc(-c2csc(NC(=O)/C=C/c3cccs3)n2)cc1	-	-	-	-	?	-
CC1CCC(C(=O)NC(C(=O)NCCc2ccc(S(N)(=O)=O)cc2)C(C)C)CC1 (stereo not given)	-	-	-	.	-	-
SMILES	NPC1 prom act	p53 reactivator	ELG1 genotox	SMN2 splice enh	FLuc modulator	Rab9 prom act
COc1ccc(C(=O)Nc2ccccc2C(=O)NC(Cc2ccc(O)cc2)C(=O)NNC(=O)c2ccc(C)cc2)cc1 (stereo not given)	-	-	?	-	9.5µM	-
O=S(=O)(NCCc1csc2nc(-c3ccccc3)nn12)c1cc(F)ccc1F	.	.	.	.	-	.
O=C(c1cccs1)N1CCN(c2nc3c(F)cc(F)cc3s2)CC1	-	-	-	.	?	-
O=C(COC(=O)Cc1ccccc1F)Nc1ccc(SC(F)F)cc1	-	-	-	?	13.5µM	-
C=CCn1c(=O)/c(=C/c2ccc(F)cc2)s/c1=C(\C#N)c1nnc2n1CCCCC2	-	-	-	.	-	-
COc1cc2cc(C(=O)N(C)C3CCS(=O)(=O)C3)[nH]c2cc1OC (stereo not given)	-	-	-	.	-	-
O=C(CNc1ccc2ccccc2c1)N/N=C/c1ccc(C(=O)O)cc1	-	-	-	-	26.9µM	-
CN(C(=O)COC(=O)c1ccc2ccccc2n1)C1CCCCC1	.	-	-	.	.	.
CCOc1ccccc1NC(=O)CSc1nnc(N)s1	.	.	.	-	-	.
CC(CN1CCOCC1)OC(=O)c1ccc2c(c1)OCCO2 (stereo not given)	?	?	?	-	27µM	2.2µM
CCCCCCCCC(=O)N/N=C/c1ccccn1	-	-	-	-	-	-
CC(=O)N1CCc2cc(S(=O)(=O)NC(CC(C)C)C(=O)NCCc3ccc(C)cc3)ccc21 (stereo not given)	.	.	.	-	-	.
COC(=O)c1sc(NC(=S)NC(=O)c2ccc(F)cc2)nc1C	-	-	-	-	-	?
O=C(N/N=C/c1cccc2ccccc12)c1cccs1	5.62µM	?	?	.	2.13µM	3.55µM
O=C(O)/C=C/C(=O)NNC(=O)c1cc(-c2ccccc2)n[nH]1	-	-	-	-	11µM	-
O=C(Nc1cc(F)c(Br)cc1F)c1ccc(Cl)cc1	2.24µM	-	?	.	2.69µM	1.78µM
COc1cc(OC)cc(C(=O)Nc2ccc(-c3nc4cc(C(C)C)ccc4o3)cc2)c1	.	.	.	-	11µM	.
Cc1nc2c(c(SCC(=O)Nc3ccccc3C(F)(F)F)n1)CCC2	.	.	.	.	-	.
CCc1cccc2c3c([nH]c12)[C@@](CC)(CC(=O)O)OCC3	.	.	.	-	.	.
COc1ccc(-c2cc(C(=O)NCc3ccc(F)cc3)c3c(-c4ccc(F)cc4)[nH]nc3n2)cc1OC	.	.	.	.	-	.
O=C(O)c1ccc(CNCc2ccccc2)cc1	.	.	.	-[9.22 µM]	.	.
CC/C=C/C(=O)N1CC2(CC(c3cccc(NC(=O)COc4ccc(Cl)cc4)c3)=NO2)C[C@H]1C(N)=O (stereo not given in full)	-	-	-	.	12µM	-
O=C(N/N=C/c1c[nH]c2ccccc12)c1ccncc1	-	-	-	-	?	-
CCn1cc(C(=O)OCC(=O)Nc2cccc(C(C)=O)c2)c(=O)c2ccc(C)nc21	.	.	.	-	-	.
Cc1ccc(-c2cc(C(=O)Nc3ccccn3)c3ccccc3n2)o1	-	-	-	-	11µM	-
SMILES	NPC1 prom act	p53 reactivator	ELG1 genotox	SMN2 splice enh	FLuc modulator	Rab9 prom act
CS(=O)(=O)N1CCC2(CC1)CN(c1ccccn1)C2	.	.	.	-	.	.
COc1cc2c(cc1NC(=O)CSCC(=O)O)oc1ccccc12	-	-	-	-	21µM	-
N#Cc1c(Cl)nsc1NC(=O)c1ccccc1	-	-	-	-	15µM	-
Cc1onc(-c2ccccc2Cl)c1C(=O)Nc1nc2c(s1)CCCC2	-	-	-	-	13µM	?
CCOc1ccc(-c2cc(C)n3nc(C(=O)Nc4cc(Cl)ccc4O)cc3n2)cc1	.	.	.	-	-	.
COc1ccccc1N(C)S(=O)(=O)c1ccc(Cl)c(C(=O)NNC(=O)c2ccccc2O)c1	-	-	-	.	17µM	-
N#CC(Cc1ccc(OC(F)F)cc1)c1nc2ccccc2[nH]1 (stereo not given)	?	?	?	?	8.5µM	?
